PubChem BioAssay (NCI)
This is part of a sample that, as a whole, favours compounds with a hit. Of some 83,000 tested, about 20% had one in any assay.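 Step 1: grow cells in 96-well plates. Step 2: add test compound at a single concentration. Step 3: incubate 48 h. Step 4: record percent growth.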 Active and inactive are the calls of the source. The calls were made as follows: active = growth percent below 10; inactive = the rest.

How the values were obtained:
Assay in all cases: NCI-60 one-dose screen, 48 h (100 = growth as untreated, 0 = no growth, -100 = all killed)
Conditions in all cases: 10 µM
[1] = tested on: K-562 leukemia
[2] = tested on: MALME-3M melanoma
[3] = tested on: MDA-MB-231 breast
[4] = tested on: RXF 393 renal
[5] = tested on: SF-268 CNS
[6] = tested on: SF-295 CNS
[7] = tested on: SF-539 CNS
[8] = tested on: UACC-257 melanoma
[9] = tested on: M14 melanoma
[10] = tested on: HCT-15 colon
[11] = tested on: HT29 colon
[12] = tested on: SNB-75 CNS
[13] = tested on: SNB-19 CNS
[14] = tested on: U251 CNS
[15] = tested on: PC-3 prostate
[16] = tested on: SK-MEL-5 melanoma
[17] = tested on: UACC-62 melanoma
[18] = tested on: LOX IMVI melanoma
[19] = tested on: SK-MEL-28 melanoma
[20] = tested on: SK-MEL-2 melanoma

Measured: growth

COc1ccc(OC)c(/C=C/c2nc(SCc3ccccc3)n(-c3ccc(Cl)cc3)n2)c1
active: [6] -15.4%
inactive: [1] 18.2% | [2] 34.9% | [3] 67.1% | [4] 82.8% | [5] 57.7% | [7] 44.2% | [8] 74% | [9] 14.1% | [10] 34% | [11] 63.1% | [12] 59.6% | [13] 61.4% | [14] 38.7% | [15] 35.6% | [16] 45.2% | [17] 33.9% | [18] 32.4% | [19] 71.5% | [20] 69.2%

Cc1ccc(N=Nc2c(N)nc(N)[nH]c2=O)cc1C
inactive: [1] 90.9% | [2] 89.9% | [3] 117% | [4] 110% | [5] 111% | [6] 112% | [7] 102% | [8] 107% | [9] 97.2% | [10] 103% | [11] 93% | [12] 104% | [13] 110% | [14] 103% | [15] 95.7% | [16] 101% | [17] 109% | [18] 96% | [19] 115% | [20] 100%

N#Cc1ncc(-c2cc(F)c(F)c(F)c2)c(NC2CCCCCC2)n1
inactive: [1] 92% | [2] 131% | [3] 91.7% | [4] 84.7% | [5] 82.3% | [6] 89.3% | [7] 97.5% | [8] 93.6% | [9] 101% | [10] 85.2% | [11] 97.6% | [12] 65.1% | [13] 90.9% | [14] 50.2% | [15] 77.1% | [16] 93% | [17] 84.8% | [18] 84.9% | [19] 94.1% | [20] 96.2%

Cc1[nH]nc2c1C(c1cnn(C)c1)C(C#N)=C(N)O2 (stereo not given)
inactive: [1] 93.6% | [2] 95.8% | [3] 117% | [4] 106% | [5] 105% | [6] 105% | [7] 99.3% | [8] 98.3% | [9] 100% | [10] 99.6% | [11] 114% | [12] 73.6% | [13] 98.2% | [14] 102% | [15] 91.2% | [16] 105% | [17] 111% | [18] 94.9% | [19] 110% | [20] 93.8%

CCOC(=O)N1C/C(=C/c2ccc(F)cc2)C(=O)/C(=C/c2ccc(F)cc2)C1
inactive: [12] 56.8% | [13] 39.6% | [20] 21.7%
active: [1] 3.36% | [2] -36.8% | [3] -2.86% | [4] -83.4% | [5] -12% | [6] -22% | [7] 3.86% | [8] -14.7% | [9] -69% | [10] -63.4% | [11] -58.8% | [14] -65.6% | [15] -25.3% | [16] -59.7% | [17] -56.8% | [18] -84.5% | [19] -37.4%

COc1cc(Nc2ncnc(Nc3ccc4c(n3)NC(=O)C(C)(C)O4)n2)cc(OC)c1OC
inactive: [1] 34.6% | [2] 28.2% | [6] 19.6% | [8] 30.2% | [9] 40% | [10] 22.9% | [13] 31.1% | [14] 15.9% | [15] 25.5% | [16] 48.2% | [17] 20.3% | [19] 51.2% | [20] 46.5%
active: [3] 3.82% | [4] -86.6% | [5] -21% | [7] -59.3% | [11] -12.6% | [12] -80.3% | [18] -27%

COc1cc2cc3c(nc2cc1OC)CCN3Cc1ccc(NC(=O)Nc2ccc(F)cc2F)cc1
inactive: [1] 61.5% | [2] 93.2% | [3] 89% | [4] 88.6% | [5] 94.9% | [6] 76.9% | [7] 97.8% | [8] 77.3% | [9] 81.8% | [10] 78.8% | [11] 103% | [12] 86.4% | [13] 76.8% | [14] 91.8% | [15] 68.8% | [16] 86.1% | [17] 69% | [18] 88.6% | [19] 95.7% | [20] 88.2%

Cc1ccc(NC(=O)Nc2nc3ccccc3s2)cc1NC(=O)Nc1nc2ccccc2s1
inactive: [1] 83.8% | [2] 90.6% | [3] 82.4% | [4] 94.7% | [5] 91.5% | [6] 101% | [7] 74.6% | [8] 10.5% | [9] 90.3% | [10] 72.9% | [11] 90.1% | [12] 61.5% | [13] 92% | [14] 77.2% | [15] 44.5% | [16] 79.6% | [17] 86.6% | [18] 91.7% | [19] 101% | [20] 98.5%
